Source: PubChem BioAssay (NCI)
This is part of a sample that, as a whole, favours compounds with a hit. Of some 83,000 tested, about 20% had one in any assay.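 Activity criterion: percent growth below 10, measured after cells in 96-well plates were exposed to a single compound concentration for 48 hours.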 A number with no mark means an inactive call. Active and inactive are the calls of the source.

What was measured:
Test in all cases: NCI-60 one-dose screen, 48 h (100 = growth as untreated, 0 = no growth, -100 = all killed)
Conditions in all cases: 10 µM unless noted
[1] = system: NCI-H23 lung
[2] = system: NCI-H226 lung
[3] = system: NCI-H322M lung
[4] = system: HOP-62 NSCLC
[5] = system: NCI-H460 lung
[6] = system: HOP-92 NSCLC
[7] = system: NCI-H522 lung
[8] = system: A549/ATCC NSCLC
[9] = system: 786-0 renal
[10] = system: COLO 205 colon

COc1ccc2[nH]c(=O)c(/C=C/C(=O)c3ccc(Nc4nccc(-c5ccc6ccccc6c5)n4)cc3)cc2c1
growth [1]: 104%
growth [2]: 96.6%
growth [3]: 97.7%
growth [4]: 102%
growth [5]: 102%
growth [6]: 81.8%
growth [7]: 99.5%
growth [8]: 97.3%
growth [9]: 93.5%
growth [10]: 104%

COc1ccc(-c2cc(-c3cccnc3)nc3sc4c(=O)n(-c5ccc(C)cc5)cnc4c23)cc1OC
growth [1]: 95.7%
growth [2]: 93.3%
growth [3]: 92.4%
growth [4]: 98.4%
growth [5]: 101%
growth [6]: 63.6%
growth [7]: 99.8%
growth [8]: 103%
growth [10]: 97.6%

Brc1cccc(-c2cc(-c3ccc4c(c3)OCCO4)[nH]n2)c1
growth [1]: 42.5% [25 µM]
growth [2]: 25.2% [25 µM]
growth [3]: 46.2% [25 µM]
growth [4]: 20.4% [25 µM]
growth [5]: 10.3% [25 µM]
growth [6]: 62.8% [25 µM]
growth [7]: -5.75% [25 µM] (active)
growth [8]: 25.7% [25 µM]
growth [9]: 40.8% [25 µM]
growth [10]: -24.5% [25 µM] (active)

COc1ccc2nc3cc(Cl)ccc3c(N3CCN(c4nccc(NCc5ccccc5)n4)CC3)c2c1
growth [1]: 73.2%
growth [2]: 96.4%
growth [3]: 89.4%
growth [4]: 35.9%
growth [5]: 89.9%
growth [6]: 69.1%
growth [7]: -0.14% (active)
growth [8]: 78.3%
growth [9]: 79%
growth [10]: 82.1%

CN(C)CCCC(=O)Nc1ccc(Cn2nnc3c2C(=O)c2nnn(Cc4ccc(NC(=O)CCCN(C)C)cc4)c2C3=O)cc1
growth [1]: 2.08% (active)
growth [2]: 102%
growth [3]: 38.5%
growth [4]: 83.2%
growth [5]: 31%
growth [6]: 116%
growth [7]: 71.8%
growth [8]: 91.9%
growth [9]: 96.9%
growth [10]: -9.75% (active)

CCOC(=O)C(Cc1cc(I)c(O)c(I)c1)NC(=O)c1ccccc1 (stereo not drawn)
growth [1]: 102%
growth [2]: 93.1%
growth [3]: 101%
growth [4]: 78.8%
growth [5]: 104%
growth [6]: -14.2% (active)
growth [7]: 87.5%
growth [8]: 83.8%
growth [9]: 97.6%
growth [10]: 108%

CN1C2CCC1/C(=C\c1ccc(Cl)cc1)C1=C2[C@@H](c2ccc(Cl)cc2)C(C#N)=C(N)O1 (stereo partly drawn)
growth [1]: 83.5%
growth [2]: 88.2%
growth [3]: 89.9%
growth [4]: 88.9%
growth [5]: 91.6%
growth [6]: 70.4%
growth [7]: 78.3%
growth [8]: 83.1%
growth [9]: 93.2%
growth [10]: 87.5%

CNc1cc2nc3cc(NC)c(C)cc3cc2cc1C
growth [1]: 13.3%
growth [2]: 26.4%
growth [3]: 12.5%
growth [4]: 10.7%
growth [5]: -85.8% (active)
growth [6]: 11.7%
growth [7]: -2.17% (active)
growth [8]: -4.57% (active)
growth [9]: 12.9%
growth [10]: -39.1% (active)

Cc1cc(Nc2nc(N3CCNCC3)nc3ccccc23)n[nH]1
growth [1]: 96.4%
growth [2]: 86.5%
growth [3]: 91.1%
growth [4]: 109%
growth [5]: 93.4%
growth [6]: 80.2%
growth [7]: 76.4%
growth [8]: 80.8%
growth [9]: 76.1%
growth [10]: 90.8%

COC(/C=C/c1ccc([N+](=O)[O-])cc1)OC
growth [1]: 96.5%
growth [2]: 106%
growth [3]: 101%
growth [4]: 114%
growth [5]: 112%
growth [6]: 85%
growth [7]: 86.9%
growth [8]: 95.4%
growth [10]: 110%

NS(=O)(=O)N(c1cc(C(F)(F)F)cc(C(F)(F)F)c1)C1CCN(Cc2ccc(F)cc2)CC1
growth [1]: 55.5%
growth [2]: 69.3%
growth [3]: 81.7%
growth [4]: 77.3%
growth [5]: 58.4%
growth [6]: 34.9%
growth [7]: 43.2%
growth [8]: 66.5%
growth [9]: 55.5%
growth [10]: -62.7% (active)

CS(=O)(=O)c1ccc(-c2cnc3ccc(-c4cccc(S(C)(=O)=O)c4)nn23)cc1
growth [1]: 44%
growth [2]: 65.1%
growth [3]: 32.8%
growth [4]: 59.2%
growth [5]: 21.4%
growth [6]: 16%
growth [7]: 58.4%
growth [8]: 31%
growth [10]: 46.2%

O=C(/C=C/c1ccc(Cl)cc1)/C=C/c1cc2ccccc2[nH]c1=O
growth [1]: 68%
growth [2]: 93.5%
growth [3]: 105%
growth [4]: 39.4%
growth [5]: 94.4%
growth [6]: 92.5%
growth [7]: 46.4%
growth [8]: 46.5%
growth [9]: 88.5%
growth [10]: 40.8%

CC1=NNC(=O)C1C (stereo not drawn)
growth [1]: 100%
growth [2]: 93.5%
growth [3]: 585%
growth [4]: 87.4%
growth [5]: 114%
growth [6]: 102%
growth [7]: 85.9%
growth [8]: 98.6%
growth [9]: 103%
growth [10]: 110%

CC(=O)CC(C)(C)c1ccc(Cl)cc1
growth [1]: 95.5%
growth [2]: 99%
growth [3]: 107%
growth [4]: 93.3%
growth [5]: 108%
growth [6]: 80%
growth [7]: 95.5%
growth [8]: 103%
growth [9]: 97.8%
growth [10]: 116%

COc1ccc(-c2cn3c(-c4ccc(OC)cc4)cnc3c(Oc3ccc4c(C)cc(=O)oc4c3)n2)cc1
growth [1]: 33%
growth [2]: 70.7%
growth [3]: 82%
growth [4]: 40.9%
growth [5]: 26.4%
growth [6]: -13.6% (active)
growth [7]: 39.6%
growth [8]: 16.5%
growth [10]: 56.1%

C/C(=C(/c1ccc(O)cc1)c1ccc(OCCN(C)C)cc1)c1ccccc1
growth [1]: 81.9%
growth [2]: 89.4%
growth [3]: 77%
growth [4]: 79.8%
growth [5]: 93.7%
growth [6]: 54.9%
growth [7]: 71.8%
growth [8]: 72.4%
growth [9]: 89.5%
growth [10]: 63.8%

Cn1c2ccccc2c2c3c(c4c5ccccc5n(CCCCCC#N)c4c21)C(=O)N(O)C3=O
growth [1]: 4.85% (active)
growth [2]: 25.1%
growth [3]: 48.8%
growth [4]: 27.2%
growth [5]: 2.84% (active)
growth [6]: -11.2% (active)
growth [7]: -51.9% (active)
growth [8]: 34.2%
growth [10]: 62.8%

Cc1ccc(C2CC3c4ccccc4C2C2CCCCN32)cc1 (stereo not drawn)
growth [1]: 93.6%
growth [2]: 95.9%
growth [3]: 84.1%
growth [4]: 98.6%
growth [5]: 104%
growth [6]: 85.4%
growth [7]: 72.6%
growth [8]: 89.9%
growth [9]: 92.7%
growth [10]: 74%

COc1ccc(/C=C2\N=C3Sc4cc(Cl)ccc4C(=O)N3C2=O)cc1
growth [1]: 96%
growth [2]: 83%
growth [3]: 95.8%
growth [4]: 103%
growth [5]: 104%
growth [6]: 82.6%
growth [7]: 87.5%
growth [8]: 96.4%
growth [9]: 101%
growth [10]: 105%

COc1ccc(S(=O)(=O)NCCCNc2cc(-c3c(-c4cccc(OC)c4)nc4sccn34)ccn2)cc1
growth [1]: 59.8%
growth [2]: 37.7%
growth [3]: 67.6%
growth [4]: 80.6%
growth [5]: 44.2%
growth [6]: 62.1%
growth [7]: 52.7%
growth [8]: 42.9%
growth [9]: 52.1%
growth [10]: 35.8%

COc1ccc(-c2nn(-c3ccccc3)cc2/C=C2\SC(=O)NC2=O)cc1
growth [1]: 94.8%
growth [2]: 98.9%
growth [3]: 117%
growth [4]: 101%
growth [5]: 97.5%
growth [6]: 96.6%
growth [7]: 81.6%
growth [8]: 105%
growth [9]: 81.1%
growth [10]: 123%

CCOC(=O)c1c2c(n3ccc(NC(=O)CCN4CCOCC4)cc13)C(=O)c1ncccc1C2=O
growth [1]: 16.7%
growth [2]: 78.5%
growth [3]: 14.3%
growth [4]: 39.9%
growth [5]: 11.1%
growth [6]: 45.1%
growth [7]: -20.5% (active)
growth [8]: 40.4%
growth [9]: 51.8%
growth [10]: 37.9%

COC(=O)[C@@H]1CC[C@]2(C)[C@H](CC[C@@H]3O[C@@]32C)[C@@]1(C)CC(=O)c1ccoc1
growth [1]: 98.5%
growth [2]: 91.8%
growth [3]: 102%
growth [4]: 95.1%
growth [5]: 101%
growth [6]: 93.3%
growth [7]: 80.4%
growth [8]: 83.3%
growth [9]: 107%
growth [10]: 113%

COc1c2ccccc2c(OC)c2[nH]c(=O)ccc12
growth [1]: -11.3% (active)
growth [2]: 37.1%
growth [3]: 22.2%
growth [4]: -13.2% (active)
growth [5]: -57.7% (active)
growth [6]: 72.9%
growth [7]: 71.3%
growth [8]: -34.2% (active)
growth [9]: 89.7%
growth [10]: 38.2%

Cc1ccc(Nc2c(C(N)=O)cnc3ccc(-c4csc(N)n4)cc23)cc1
growth [1]: 88.3%
growth [2]: 88.3%
growth [3]: 108%
growth [4]: 96.4%
growth [6]: 90.2%
growth [7]: 101%
growth [8]: 95.4%
growth [9]: 101%
growth [10]: 96.3%

Nc1ccc(N2CCOCC2)cc1
growth [1]: 86.1%
growth [2]: 102%
growth [3]: 91.2%
growth [4]: 90.8%
growth [6]: 114%
growth [7]: 94.1%
growth [8]: 110%
growth [9]: 92.2%
growth [10]: 123%
